Assay results: PubChem BioAssay (NCATS)
Calls of active or inactive are those of the source. A call without a number means that no potency is given here. Calls come from the whole dose curve; as a rule, active = well fitted curve in the direction sought with a large enough effect; inconclusive = small, poorly fitted or top-dose-only effect, or another doubt; inactive = no such curve, though single readings can be large or run the other way.

assay: Cellular Toxicity (caspase-3) MRC-5 (AID 659); settings: MRC-5 cells, luminescence; Potency: caspase-3 activation; series mostly up to 91.7 µM
Text: NIH Chemical Genomics Center [NCGC]
NIH Molecular Libraries Screening Centers Network [MLSCN]
National Institutes of Environmental Health Sciences [NIEHS]
National Toxicology Program [NTP]
We have developed a 1536-well cell-based assay for quantitative high throughput screening (qHTS) against a number of cell lines to determine in vitro caspase 3/7 activity of small molecules. This particular assay uses the MRC-5 cell line which is derived from human normal lung fibroblasts.
NCGC Assay Protocol Summary:
The Caspase-Glo 3/7 assay (Promega) is a homogeneous method to measure caspase-3 and caspase-7 activities in cultured cells. The quantitation of caspase 3/7 activity is based on the cleavage of a peptide-aminoluciferin substrate. After caspase cleaves the substrate the free aminoluciferin is liberated and serves as the substrate of luciferase, which generates the light. The luminescent signal is proportional to amount of caspase 3/7 activity present.
Using the Caspase-Glo 3/7 assay, the amount of caspase 3/7 activity was measured in the MRC-5 line with complete culture medium following compound treatment for 16 hours. The assay was performed in opaque white 1536-well plates. In the screen, tamoxifen and staurosporine were used as positive controls. Library compounds were measured for their ability to cause the activation of caspase 3/7 in the cell line, as reflected by an increase in luminescence signal, in a concentration-dependent manner. Data were normalized to the controls for basal activity (DMSO only) and 100% stimulation (10 uM staurosporine). AC50 values were determined from concentration-response data modeled with the standard Hill equation.
qHTS protocol for caspase 3/7 assay in MRC-5 cells
[Step] [Parameter] [Value] [Description]
1. Reagent; 5 uL; 1500 MRC-5 cells/well
2. Time; 5 hr; 37 °C incubation
4. Controls; 23 nL; Tamoxifen 0.23 uM to 100 uM & staurosporine 1.4 pM to 100 uM
5. Time; 16 hr; 37 °C incubation
6. Reagent; 5 uL; Caspase-Glo 3/7 reagent
7. Time; 1 hr; Room Temperature
8. Detection; Luminescence; Viewlux plate reader
Keywords: caspase 3/7, apoptosis, MRC-5 cell line, luminescence, NTPHTS, NTPHTS_NCGC, NIEHS, EPA, DSSTox, MLSMR, MLSCN, NIH Roadmap, qHTS, NCGC
Potency is the fitted concentration of half-maximal effect.

Row | SMILES | Potency
1 | NC(=Nc1ccccc1)Nc1ccccc1 | inactive
2 | NC(=O)N1c2ccccc2C=Cc2ccccc21 | inactive
3 | Nc1ncn([C@@H]2O[C@H](CO)[C@@H](O)[C@H]2O)c(=O)n1 | inactive
4 | COc1cc(Cc2cnc(N)nc2N)cc(OC)c1OC | inactive
5 | CCCCOCCOCCOCc1cc2c(cc1CCC)OCO2 | inactive
6 | CN=C(NC#N)NCCSCc1nc[nH]c1C | inactive
7 | O=c1[nH]c(=O)n([C@H]2C[C@H](O)[C@@H](CO)O2)cc1Br | inactive
8 | COC(=O)[C@H]1[C@H]2C[C@@H]3c4[nH]c5cc(OC)ccc5c4CCN3C[C@H]2C[C@@H](OC(=O)c2cc(OC)c(OC)c(OC)c2)[C@@H]1OC | 31.6 µM (active)
9 | CCCCNC(=O)NS(=O)(=O)c1ccc(C)cc1 | inactive
10 | COc1ccc(CN(CCN(C)C)c2ccccn2)cc1 | inactive
